# Assay results: PubChem BioAssay AID504652 (National Center for Advancing Translational Sciences (NCATS), 2011)
# Among all 360,000 compounds or so, about 11,000 (3.1%) were called active. The list comes from a sample in which actives are over-represented; it also holds similar structures and randomly drawn compounds. A number with no mark means an inactive call. No stated cut-off is given here; in the data, active means activity change below about -30%; inactive means the rest.
# Target: D(1A) dopamine receptor (Homo sapiens) (UniProt P21728)
# Experiment: Antagonist of Human D 1 Dopamine Receptor: qHTS
# Conditions: HEK293 TREx D1 cells, calcium flux, dopamine EC80; at 10 µM; stronger effect = lower value
# Source text: Dopamine receptors (DARs) are involved in the etiology and/or therapy of a number of neuropsychiatric and endocrine disorders. For instance, all receptor-based antiparkinsonian drugs work via stimulating the […] DAR subtype whereas all FDA-approved antipsychotic agents are antagonists of this receptor. […] There are three different types of allosteric modulators that we are seeking, two of which will stimulate or augment receptor signaling, allosteric agonists and potentiators, while the third, allosteric antagonists, will attenuate receptor signaling. The present primary screening assay measures compound antagonism after an EC80 addition of dopamine by tracking calcium flux in a […], inducible Hek293 Trex D1 cell line. NIH Chemical Genomics Center [NCGC] NIH Molecular Libraries Probe Centers Network [MLPCN] MLPCN Grant: NS064831-01 Assay Submitter (PI): David Sibley
# Freshly passaged cells are plated in 1536 well black, clear bottom plates at a density of 4000 cells/well in 3 ul of complete media containing 1x tetracycline inducer. After an overnight incubation at 30 C in 5% CO2, cells are loaded with 2 ul of the no wash Calcium Assay Kit (ABD Bioquest) and incubated at room temperature for 30 to 90 minutes. Agonist read: A 10 cycle (1 second/cycle) baseline measurement is taken and then the FDSS online 1536 pintool delivers 23 nl of compound library (as well as dopamine controls) to the plate. The plate is measured for kinetically at 1 cycle/sec for 180 seconds. Following the 180 second read, 1 ul of an EC80 (negative modulation assay) is delivered by an onboard pipette head. Measurements are taken kinetically for an additional 180 seconds.
# On the % scale 0 is the no-effect control and ±100 the full control effect.
# Sequence of D(1A) dopamine receptor (Homo sapiens) (P21728 whole entry, looked up): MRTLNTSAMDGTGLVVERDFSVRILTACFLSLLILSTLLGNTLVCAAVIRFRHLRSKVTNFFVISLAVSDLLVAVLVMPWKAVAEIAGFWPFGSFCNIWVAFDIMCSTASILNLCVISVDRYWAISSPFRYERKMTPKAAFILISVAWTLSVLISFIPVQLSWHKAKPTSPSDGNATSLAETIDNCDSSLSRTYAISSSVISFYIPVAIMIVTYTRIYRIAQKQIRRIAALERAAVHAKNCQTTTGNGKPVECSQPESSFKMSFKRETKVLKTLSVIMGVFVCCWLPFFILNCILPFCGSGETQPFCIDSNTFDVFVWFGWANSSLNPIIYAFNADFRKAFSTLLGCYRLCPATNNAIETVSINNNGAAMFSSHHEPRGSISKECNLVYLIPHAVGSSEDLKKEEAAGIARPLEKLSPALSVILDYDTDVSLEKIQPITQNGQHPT
row,SMILES,"activity change, negative = inhibition"
1,CC(=O)Nc1ccc2nc(SCCOc3cc(C)cc(C)c3)sc2c1,-35.7% (active)
2,NC(=O)C1(C(N)=O)OC1c1ccc(Cl)cc1Cl (stereo not drawn),-18.1%
3,Cc1cc(-c2ccc(S(=O)(=O)N3CCc4ccccc4C3)s2)on1,-15.7%
4,CCOc1cc(C2C(C(=O)c3ccco3)=C(O)C(=O)N2Cc2ccccc2)ccc1O (stereo not drawn),9.97%
5,Cc1nc(CNS(=O)(=O)c2cc([N+](=O)[O-])ccc2C)cs1,8.15%
6,NS(=O)(=O)c1ccc(NC(=O)C(=O)Nc2ccc3nc4n(c(=O)c3c2)CCCCC4)cc1,-3.24%
7,CS(=O)(=O)N1CCN(c2ccc(C(=O)NC3C4CC5CC(C4)CC3C5)cc2[N+](=O)[O-])CC1 (stereo not drawn),-9.31%
8,COc1ccc(-c2csc(-c3c(N)c(C(=O)c4ccc(OC)c(OC)c4)n4ccccc34)n2)cc1,-1.18%
9,CCOC(=O)c1ccc(NC(=O)CCn2cnnn2)cc1,14.2%
10,COc1ccccc1CNc1nc2ccc(Cl)cc2n2cnnc12,31.1%
11,Cn1cc(C(=O)c2ccc(Cl)cc2Cl)cc1C(=O)NN,-37.3% (active)
12,CN(Cc1ccccc1)c1ccc(-c2nc(-c3ccccc3)no2)cc1[N+](=O)[O-],-53.5% (active)
13,CCC(CC)c1nnc(NC(=O)C2=COCCO2)s1,-42.7% (active)
14,CC(=O)N1CCc2cc(S(=O)(=O)NC(Cc3ccccc3)C(=O)NCc3ccc(C)cc3)ccc21 (stereo not drawn),7.72%
15,Cc1ccccc1S(=O)(=O)N1[C@@H](c2cccc(Cl)c2)C(C(=O)O)=CC[C@H]1c1ccc(Cl)cc1,-39.7% (active)
16,COc1ccc(OC)c(NC(=O)CSC2=Nc3ccccc3C3=NC(CC(=O)NCc4ccc(F)cc4)C(=O)N23)c1 (stereo not drawn),2.28%
17,CCC(=O)N1CCc2cc(Br)cc(S(=O)(=O)NCc3ccc(Cl)cc3)c21,4.98%
18,Cc1ccccc1C(=O)OC1OC(=O)C(Cl)=C1Nc1ccccc1 (stereo not drawn),-22.8%
19,C/C=C/C(=O)OCc1csc(CC(=O)Nc2ccccc2C)n1,-6.19%
20,CN(C(=O)COc1ncnc2c1cnn2-c1ccccc1)C1CCCCC1,2.82%
21,C/C(=C/c1ccccc1)C(=O)N1CCN(c2ccccc2)CC1,-2.86%
22,CCOC(=O)c1cn(CC)c2cc(F)c(F)cc2c1=O,-74.1% (active)

row,SMILES,"activity change, negative = inhibition"
1,CCOc1ccc(C(=O)Nc2ccc3nc4c(c(Nc5ccccc5OC)c3c2)CCCC4)cc1,-7.4%
2,CCOc1ccc(C(=O)/C=C/c2cn(CC(O)CN3CCCCCC3)c3ccccc23)cc1 (stereo not drawn),-35% (active)
3,COc1cccc(COC(=O)C2CCN(S(=O)(=O)c3cccs3)CC2)c1OC,-15.5%
4,Cc1cccc(NC(=O)C2CCN(S(=O)(=O)c3c(C)noc3/C=C/c3ccco3)CC2)c1,-5.72%
5,O=C(Nc1ccc(-c2nc3cc(NC(=O)c4ccccc4Cl)ccc3o2)cc1)c1ccccc1Cl,6.02%
6,Cc1cccc(N(C)C(=O)CS(=O)(=O)c2cccc3nsnc23)c1,9.37%
7,COc1cc(CCC(=O)Nc2ccncc2Cl)cc(OC)c1OC,1.11%
8,CCCCCCCCCCCC(=O)O,-4.71%
9,CC(=O)Nc1ccc(/C=N/Nc2ccc(C(=O)c3c(C)cc4ccccn34)cc2[N+](=O)[O-])cc1,-18.5%
10,Cc1ccc2onc(CC(=O)N3CCN(c4ccc(Cl)cc4)CC3)c2c1,-0.0287%
11,Cn1nnnc1SCCNCc1ccc(Cl)c(Cl)c1,-61.6% (active)
12,COc1ccc(CNC(=O)CCc2c(C)nn(-c3ccc(N4CCCC4)nn3)c2C)cc1,8.22%
13,Cc1ccc(CNC(=O)CSC2=Nc3ccccc3C3=NC(C)C(=O)N23)cc1 (stereo not drawn),-1.57%
14,O=C(Nc1ccc2c(c1)OCO2)C1CC1(Cl)Cl (stereo not drawn),-9.18%
15,O=C(CCn1c(=O)c2ccccc2n(Cc2ccc(Cl)cc2)c1=O)NCc1ccc2c(c1)OCO2,-2.86%
16,OCCNCc1cccc(OCc2ccccc2Cl)c1,0.511%
17,CN(CC1CCCO1)S(=O)(=O)c1ccc(C(=O)Nc2ccc(F)cc2)cc1 (stereo not drawn),-41.6% (active)
18,COC(=O)c1cccc(Cn2nnc3sc4c(c3c2=O)CCC(C(C)(C)C)C4)c1 (stereo not drawn),7.77%
19,CCN(CC)c1ccc(NC(=O)CN2C(=O)c3cccnc3Oc3ccc(Cl)cc32)c(C)c1,-6.59%
20,O=C(Nc1ccc(Oc2ccccc2)cc1)C1CCN(S(=O)(=O)c2ccc(Cl)cc2)CC1,-14.4%
21,CCOC(=O)CSc1nnc(NC(=O)c2cccc(S(=O)(=O)N3CCCC3)c2)s1,-6.95%
22,CN1CCC(OC(=O)COc2ccc(Cl)cc2Cl)CC1,-9.08%

row,SMILES,"activity change, negative = inhibition"
1,COc1cc(Cl)c(S(=O)(=O)N2CCN(Cc3ccc4c(c3)OCO4)CC2)cc1Cl,4.53%
2,Cn1nccc1C(=O)N1CCCC(C(=O)c2ccc(Oc3ccccc3)cc2)C1 (stereo not drawn),-33% (active)
3,O=C(CC1Oc2ccc(Cl)cc2NC1=O)NCc1ccccc1 (stereo not drawn),-13.4%
4,Cc1cccc2c1-c1sc(C(=O)Nc3ccc(F)cc3F)cc1CO2,-14.5%
5,COc1cccc(C(=O)NCc2ccc3c(c2)CCN3C(=O)c2ccncc2)c1,-7.86%
6,COc1ccc(-c2onc(C)c2C)cc1S(=O)(=O)NCc1cccs1,-23.8%
7,COc1ccc(N2CCN(C(=O)C3CCCN(C(=O)c4cc5sccc5n4C)C3)CC2)cc1 (stereo not drawn),-16.9%
8,COc1ccc(NC(=O)CCNS(=O)(=O)c2ccc3c(c2)CCCC(=O)N3)cc1Cl,1.62%
9,Cc1ccc(N=C2NC(=O)/C(=C/C=C/c3ccco3)S2)cc1C,-15.5%
10,Cc1onc(-c2ccc(F)cc2F)c1C(=O)Nc1cccc(C(F)(F)F)c1,-7.14%
11,Cc1cccc(N2CCN(C(=O)c3cnc(N4CCCC4)nc3C)CC2)c1C,10%
12,COc1cccc(N=C2SC(C(=O)Nc3cccc(Cl)c3)CC(=O)N2C)c1 (stereo not drawn),-65.2% (active)
13,Cc1ccc(C(=O)Nc2ccc(C(=O)O)cc2)cc1S(=O)(=O)Nc1ccccc1,1%
14,COC(=O)c1ccc(C2C(Oc3ccccc3C)C(=O)N2CCc2ccc(OC)c(OC)c2)cc1 (stereo not drawn),-49.6% (active)
15,O=C(Cc1ccc(Cl)cc1)NCC(c1cccs1)S(=O)(=O)c1ccc(Cl)cc1 (stereo not drawn),4.53%
16,Cc1cc(/C=C2\SC(=Nc3ccc(N4CCOCC4)cc3)N(C)C2=O)c(C)n1-c1cccnc1,-38% (active)
17,Cc1ccc(S(=O)(=O)c2nc(-c3ccco3)oc2SCC(=O)Nc2ccc(F)cc2)cc1,-3.5%
18,COc1ccc(NC(=O)CCC(=O)Nc2nnc(C3CCCCC3)s2)cc1,5.47%
19,Cc1ccc(C(=O)NCCSc2c(C)[nH]c3ccccc23)cc1C,-23.5%
20,O=C(COC(=O)c1cnc(Cl)c(Cl)c1)NCc1ccco1,-8.31%
21,O=C(NCCN1CCN(Cc2ccccc2)CC1)c1cc2c(=O)[nH]c3ccccc3c2s1,-7.42%
22,CCC(NC(=O)c1cc(COc2ccc(F)c(F)c2)on1)c1ccncc1 (stereo not drawn),-27.1%

row,SMILES,"activity change, negative = inhibition"
1,Cc1c(CNC2CCCCC2)c(C(=O)O)c(C)n1Cc1cccc(Cl)c1,-7.13%
2,O=C(CC(c1cccs1)N1Cc2ccccc2C1=O)Nc1ccc(F)cc1F (stereo not drawn),4.94%
3,Cc1ccc2nc(NC3=NCN(CCc4ccccc4)CN3)nc(C)c2c1,8.22%
4,CC(C)Cc1nnc(NC(=O)CCc2ccccc2)s1,3.92%
5,CC1CCN(c2c(NCc3ccc(C(=O)NCc4ccccc4)cc3)c(=O)c2=O)CC1,-34.3% (active)
6,Cc1ccccc1C(=O)N(Cc1ccc(N(C)C)cc1)CC1CCCO1 (stereo not drawn),12.9%
7,O=C(NCc1nnc(C(=O)Nc2ccc(C(F)(F)F)cc2Cl)o1)c1ccccc1,-10%
8,Cc1nc(SCCOc2ccc(Cl)cc2)[nH]c(=O)c1Cc1ccccc1,-8.51%
9,O=S1(=O)CCN2C(=N1)SC1=C2CCN(Cc2ccccc2)C1,2.33%
10,CC(=O)N1CCCc2cc(S(=O)(=O)CCC(=O)N3CCN(c4ccccc4)CC3)ccc21,-0.97%
11,CCOc1cccc(SCc2noc(C(=O)NC(C)C)c2C(=O)O)c1,3.21%
12,C#CCOCCOCCOCCNc1nc(N2CCN(C(=O)CCCCCCCCCCNC(=O)[C@H]([C@@H](C)CC)n3cc(CCCCN=C(N)N)nn3)CC2)nc(N2CCN(C(=O)CCCCCCCCCCNC(=O)[C@H](CO)n3cc(CCCSC)nn3)CC2)n1,6.53%
13,COc1ccc(S(=O)(=O)N2CCCCC2)cc1Br,-47.9% (active)
14,CC(=O)c1c(C)n(-c2ccc(N(C)C)cc2)c2ccc(OCC(N)=O)cc12,4.08%
15,CC(Nc1nc(N2CCCC2)nc2ccccc12)c1ccccc1 (stereo not drawn),-25.4%
16,O=C(NCCc1ccc(Cl)cc1Cl)c1cc([N+](=O)[O-])c[nH]c1=O,-1.06%
17,CCOc1ccc(OCC)c(NC(=O)c2c(C)nn(-c3ccccc3)c2-n2cccc2)c1,7.71%
18,COc1ccc(CNC(=O)C2CCN(S(=O)(=O)N3CCOCC3)CC2)cc1,-42.3% (active)
19,CCn1c(CSc2ncccn2)nnc1SCC(=O)N1c2ccccc2CC1C (stereo not drawn),-3.34%
20,COc1ccc(CCNc2nc3c(-c4cccc(F)c4)nnn3c3ccccc23)cc1OC,1.83%
21,C=CCSc1nsc(NC(=O)Nc2cccc(C(C)=O)c2)n1,-31.6% (active)
22,COc1cc(CNCCSc2nnnn2C)ccc1OCc1c(F)cccc1Cl,-17.9%
